Compound activity deposited in PubChem by National Center for Advancing Translational Sciences (NCATS).
In the library only some 2.8% were active in any assay of this set; here they are far more common.
Pol eta inh – inhibitors of human DNA polymerase eta; AID 588591; 390,000 tested, 1.2% active; recombinant Pol eta, fluorescent DNA replication assay; Potency, µM (doses to about 114 µM), without a hit: top-dose activity change, negative = inhibition, hits mostly inhibitors; further: potency means the concentration at half of the fitted maximal effect; on the % scale 0 is the no-effect control and ±100 the full control effect
Target sequence (Q9Y253 whole entry, looked up): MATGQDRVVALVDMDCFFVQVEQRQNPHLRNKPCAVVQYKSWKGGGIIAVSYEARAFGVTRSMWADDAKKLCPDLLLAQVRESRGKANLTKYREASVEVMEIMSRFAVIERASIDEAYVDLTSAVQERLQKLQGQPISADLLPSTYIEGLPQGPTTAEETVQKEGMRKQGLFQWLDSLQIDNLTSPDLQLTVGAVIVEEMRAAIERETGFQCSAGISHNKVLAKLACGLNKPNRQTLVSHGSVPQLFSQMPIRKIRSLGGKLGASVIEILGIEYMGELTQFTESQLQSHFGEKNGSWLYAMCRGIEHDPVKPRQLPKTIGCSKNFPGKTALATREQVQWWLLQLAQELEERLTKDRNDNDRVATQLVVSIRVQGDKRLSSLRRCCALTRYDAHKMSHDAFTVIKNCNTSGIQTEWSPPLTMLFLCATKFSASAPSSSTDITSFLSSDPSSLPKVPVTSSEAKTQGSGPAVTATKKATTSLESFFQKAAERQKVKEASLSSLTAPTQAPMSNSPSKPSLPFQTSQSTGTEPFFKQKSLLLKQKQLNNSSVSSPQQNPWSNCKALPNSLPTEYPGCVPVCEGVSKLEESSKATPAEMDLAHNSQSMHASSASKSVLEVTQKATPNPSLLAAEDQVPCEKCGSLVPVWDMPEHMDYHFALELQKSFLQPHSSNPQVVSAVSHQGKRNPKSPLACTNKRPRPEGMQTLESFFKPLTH
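Fluorescent replication assay: 50 nM final substrate added after a 15 min room-temperature compound preincubation with 10 nM enzyme. Signal taken at 0 min and again at 10 min.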
Pol iota inh – blocks human DNA polymerase iota activity; Q9UNA4; Pol iota fluorescent replication assay, 10 min; Potency, µM (doses to about 115 µM), inactives show at the highest dose activity, negative = inhibition, hits mostly inhibitors; 390,000 tested, 1% active; AID 588590; further: potency means the concentration at half of the fitted maximal effect
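Pol iota at 10 nM preincubated 15 min with compounds at room temperature; reaction started with fluorescent substrate, 50 nM final. Fluorescence read kinetically at 0 and 10 min; buffer-only wells as negative control.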
Pol beta inh – blocks human DNA polymerase beta activity | Potency, µM (titrated, usually from 114 µM), inactives show at the top dose activity change, negative = inhibition, most hits filed as inhibitors | Pol beta primer extension/strand displacement, fluorescence kinetic | 340,000 tested, 1.3% active | P06746; further: potency means the concentration at half of the fitted maximal effect; on the % scale 0 is the no-effect control and ±100 the full control effect
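Human Pol beta at 10 nM; strand-displacement substrate 50 nM final. Compound exposure 15 min at room temperature before start, reaction 10 min at room temperature.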
POLK inh – inhibitors of human DNA polymerase kappa; Q9UBT6; purified Pol kappa, fluorescent DNA synthesis assay, 10 min; Potency, µM (top dose mostly 107 µM), inactives show at the highest dose activity, negative = inhibition, most hits filed as inhibitors; 400,000 tested, 0.53% active; AID 588579; further: potency means the concentration at half of the fitted maximal effect; on the % scale 0 is the no-effect control and ±100 the full control effect
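Activity was followed as the change in fluorescence between reads at 0 and 10 min after starting the reaction with 50 nM substrate. Beforehand, 10 nM polymerase had been preincubated with compound for 15 min at room temperature.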
PI5P4K alpha inh – PI5P4K alpha (human) kinase inhibition; P48426; PI5P4Kalpha enzyme, ADP-Glo luminescence, 60 min; active compounds read low; max response, %; 330,000 tested, 1.2% active; active means max response of -50% or lower; inconclusive means between -30% and -50%; inactive means -30% or higher; further: value at the top dose of about 77 µM; on the % scale 0 is the no-effect control and ±100 the full control effect
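Enzyme plus substrate dispensed, test compounds pinned in, then ATP (5 microM final) added. After 60 min at RT, ADP-Glo reagent 1 for 45 min and reagent 2 for 30 min preceded luminescence imaging.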
FEN1 inhibitor – blocks human flap endonuclease 1 | P39748 | Potency, µM (series often up to 114 µM), for the others: top-dose activity change, negative = inhibition, actives largely listed as inhibitors | 390,000 tested, 0.35% active | Recombinant FEN1 flap cleavage, fluorescence, 15 min; further: potency means the concentration at half of the fitted maximal effect; on the % scale 0 is the no-effect control and ±100 the full control effect; nearly all actives have a fitted effect of over 65% in size
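In this screen, 50 nM flap DNA substrate was added to 10 nM FEN1 pretreated with compound for 15 min at room temperature; cleavage was followed with reads at 0 and 15 min, and Hill fitting gave concentration–response parameters.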
* = called active by the depositor; ! = not confirmed by another sample; [ ] = another dose, or the depositor's remark. Unless noted, the call rests on the fitted dose curve; in most records, active means well fitted curve in the direction sought with a large enough effect; inconclusive means small, poorly fitted or top-dose-only effect, or another doubt; inactive means no such curve, though single readings can be large; an effect the other way counts as inactive or inconclusive.

For CC(C)CC1NC(=S)N(C2CCCCC2)C1=O (stereo unspecified) the results were Pol eta inh -19%, Pol iota inh -11%, Pol beta inh 12%, POLK inh -9%, PI5P4K alpha inh -59* and FEN1 inhibitor 3%.
`O=C(Cn1cnnn1)OCC(=O)c1ccc(Cl)s1` gave Pol eta inh 14µM*, Pol iota inh inconclusive, Pol beta inh 22µM*, POLK inh inconclusive, PI5P4K alpha inh -66* and FEN1 inhibitor -11%.
Screening O=C(CSc1nnc(-c2ccco2)n1-c1ccccc1)NCC1CCCO1 (stereo unspecified) returned Pol eta inh -9%, Pol iota inh 3%, Pol beta inh 25%, POLK inh -2%, PI5P4K alpha inh 4 and FEN1 inhibitor -3%.
Screening Cc1nnc(SCC2=C(C(=O)O)N3C(=O)C(NC(=O)Cc4ccccc4)C3SC2)s1 (stereo unspecified) returned Pol eta inh 22µM*, Pol iota inh inconclusive, POLK inh inconclusive, PI5P4K alpha inh 2 and FEN1 inhibitor -13%.
`Cc1cccc(NC(=O)CSCc2nc3c(nnn3Cc3ccc(F)cc3)c(=O)[nH]2)c1C` gave Pol eta inh -23%, Pol iota inh -25%, Pol beta inh 6%, POLK inh -6%, PI5P4K alpha inh 7 and FEN1 inhibitor -3%.
Screening CCCCc1nnc(SCc2cc(=O)c3cc(F)ccc3[nH]2)n1C returned Pol eta inh -18%, Pol iota inh 8%, Pol beta inh -20%, POLK inh -4%[60.1 µM] and FEN1 inhibitor -8%.
For O=S1(=O)N=C(SCCO)c2ccccc21 the results were Pol eta inh -1%, Pol iota inh -10%, Pol beta inh 24%, POLK inh -6%, PI5P4K alpha inh -15 and FEN1 inhibitor 0%.
CC(=O)c1c(C)oc2c(Br)cc(NS(=O)(=O)c3ccc(Br)cc3)cc12 was read as Pol eta inh -25%, Pol iota inh 79µM*, Pol beta inh inconclusive, POLK inh -3%[60.1 µM] and FEN1 inhibitor 13%.
O=C(CSc1nc(-c2cccs2)nc2cc(=O)[nH]n12)Nc1cccc(C(F)(F)F)c1 was read as Pol eta inh -17%, Pol iota inh inconclusive, Pol beta inh inconclusive, POLK inh -17% and FEN1 inhibitor 10%.
CCC(C)NC(=O)c1cc2cc3ccc(OC)cc3nc2s1 (stereo unspecified) was read as Pol eta inh inconclusive, Pol iota inh -15%, Pol beta inh 50µM*, POLK inh inconclusive and FEN1 inhibitor -22%.
Screening COc1ccc(S(=O)(=O)NCC2CCCO2)cc1NC(=O)c1ccccc1F (stereo unspecified) returned Pol eta inh 6%, Pol iota inh -25%, Pol beta inh 9%, POLK inh -13%, PI5P4K alpha inh 1 and FEN1 inhibitor 5%.
`Cn1c(=O)c2[nH]c(N=NNc3ccccc3F)nc2n(C)c1=O` gave Pol eta inh -17%, Pol iota inh 25µM*, Pol beta inh -3%, POLK inh 3%, PI5P4K alpha inh inconclusive and FEN1 inhibitor 2%.
For CCC(=O)Nc1nnc(CCc2ccccc2)s1 the results were Pol eta inh -4%, Pol iota inh 19%, Pol beta inh -8%, POLK inh -1%, PI5P4K alpha inh inconclusive and FEN1 inhibitor -2%.
Cc1cc(=O)oc(C)c1C(=O)NNC(=O)C1(C)CC1Br (stereo unspecified) was read as Pol eta inh -4%, Pol iota inh 3%[58.9 µM], Pol beta inh -4%, POLK inh -10%, PI5P4K alpha inh 1 and FEN1 inhibitor -2%.
Screening COc1ccc2[nH]c3c(NCc4ccco4)ncnc3c2c1 returned Pol eta inh inconclusive, Pol iota inh 79µM*!, Pol beta inh inconclusive, POLK inh -22% and FEN1 inhibitor inconclusive.
Screening COc1ccc(-c2nc3ccc(C)cn3c2NCc2ccccc2)cc1SC1CCCCC1 returned Pol eta inh 45µM*, Pol iota inh 22µM*, POLK inh 10%, PI5P4K alpha inh -16 and FEN1 inhibitor 5%.
